# Experimental data taken from PubChem BioAssay AID1259422 (The Scripps Research Institute Molecular Screening Center, 2018).
# Out of some 640,000 compounds screened, about 9,300 (1.5%) were called active. Rule as the data show it: active = inhibition above about 32%; inactive = the rest. What follows is part of a selection rich in actives, with near analogues and random picks from the rest.
# Assay: TEAD-YAP interaction inhibition, primary screen, TEAD-YAP interaction inhibitor project, luminescence, HEK-TIYL cells (AID 1259422);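 also: 0% = median of test compound wells and 100% = reference inhibitor wells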
# Settings: TEAD-Gal4/YAP UAS-luciferase luminescence, at 9.12 µM, stronger effect = higher value
row,Compound,inhibition
1,c1ccc(Nc2nc(Nc3ccc(N4CCOCC4)cc3)nc3nc[nH]c23)cc1,24.1% (inactive)
2,CC1=C(C(=O)OCCOc2ccccc2)C(c2cccc(Cl)c2Cl)C2=C(CC(c3ccccc3)CC2=O)N1 (stereo unspecified),5.89% (inactive)
3,CC(C)(C)c1ccc(C(=O)Nc2ccc(N3CCOCC3)c(Cl)c2)cc1,0.56% (inactive)
4,Cc1cc(-n2c(C)cc(C(=O)COC(=O)c3cc(=O)[nH]c4ccccc34)c2C)no1,-18.6% (inactive)
5,Cc1ccc(-n2ncc3c(N4CCN(C)CC4)ncnc32)c(C)c1,-7.59% (inactive)
6,COc1ccc2c(c1OC)C(=O)N(c1ccc(O)cc1)C2,67.1% (active)
7,COc1cccc(-c2nc3ccccc3c(=O)n2NC(=O)c2ccccc2C)c1,2.18% (inactive)
8,COCCNC(=O)Cn1cnc2c(nnn2-c2ccc(Cl)cc2)c1=O,2.42% (inactive)
9,COC(=O)c1cccc(NS(=O)(=O)c2ccc3ccccc3c2)c1C,-7.45% (inactive)
10,COc1cccc(/C=C/C(=O)c2cc3ccccc3oc2=O)c1,-6.12% (inactive)
11,Cc1noc(C)c1NC(=O)N1CCC2(CC1)OCc1ccccc1O2,-5.79% (inactive)
12,Cn1c(=O)n(CC(=O)Nc2ccc(F)cc2)c(=O)c2ccccc21,14% (inactive)
13,Fc1cnc(Nc2ccc(N3CCNCC3)cc2)cc1-n1cnc(Nc2ccccc2)n1,64.6% (active)
14,Oc1cccc(/C=N/Nc2ccc(Cl)nn2)c1O,79.2% (active)
15,c1ccc(Cn2nnc3c(N4CCCCC4)ncnc32)cc1,-2.04% (inactive)
16,Cc1sc(NC(=O)c2ccc(S(=O)(=O)N(C)c3ccccc3)cc2)c(C#N)c1C,3.35% (inactive)
17,CC(=O)Nc1ccc2nc3c(cc2c1)[nH]c1ccccc13,32.4% (active)
18,O=C(CC1(O)C(=O)Nc2c(C(F)(F)F)cccc21)c1ccc(Cl)s1 (stereo unspecified),-1.56% (inactive)
19,COc1cc(NS(=O)(=O)c2ccc3ccccc3c2)c2ncccc2c1,38.5% (active)
20,Cn1nccc1-c1cc(F)cc(-c2ccnc(Nc3ccc(-n4cnc(N5CCOCC5)n4)cc3)n2)c1,9.9% (inactive)
21,N#Cc1c(NC(=O)/C=C/c2cccc([N+](=O)[O-])c2)sc2c1CCCC2,-1.55% (inactive)
22,CC(=O)N1CCN(c2nc(Nc3ccccc3C(=O)c3ccccc3)nc(OC(C(F)(F)F)C(F)(F)F)n2)CC1,10.2% (inactive)
23,c1ccc(-c2nc3nc(-c4cccs4)cn3nc2-c2ccccc2)cc1,-28.9% (inactive)

row,Compound,inhibition
1,COc1ccc(-c2nc3ncnc(Nc4ccccc4)c3[nH]2)cc1,0.52% (inactive)
2,CCOc1ccc(N(C)S(=O)(=O)c2ccc3[nH]cc(C(=O)NCc4cccnc4)c(=O)c3c2)cc1,3.1% (inactive)
3,N#C/C=C(/CC(O)(c1nc2ccccc2s1)C(F)(F)F)N1CCCC1 (stereo unspecified),2.12% (inactive)
4,Fc1ccc(-c2cnc3ccc(NC4CCOCC4)nn23)cc1Cl,43.8% (active)
5,O=C(NCCc1ccccc1)c1ccc(C(=O)c2ccccc2)o1,-31.4% (inactive)
6,CCCC(=O)NC(c1ccccc1OC)c1cc([N+](=O)[O-])c2cccnc2c1O (stereo unspecified),20.6% (inactive)
7,c1ccc(Cn2cc(-c3cnn4c(NCCCN5CCOCC5)ccnc34)cn2)cc1,-1.52% (inactive)
8,CCCC(=O)Nc1nc2ccc(S(=O)(=O)N(C)C)cc2s1,-15.2% (inactive)
9,CCc1nc2nonc2c2nc3ccccc3n12,-7.01% (inactive)
10,Ic1ccc2ncnc(NCC3CCCO3)c2c1 (stereo unspecified),25.4% (inactive)
11,C=C(C)CONC(=O)c1cnc2scc(C(C)(C)C)n2c1=O,-7.08% (inactive)
12,CCOC(=O)CC(=O)CSc1ccc2nnc(-c3ccc(Cl)cc3)n2n1,1.1% (inactive)
13,Cn1c(=O)c2c(nc(N(CCO)CCO)n2Cc2cccc3ccccc23)n(C)c1=O,-5.12% (inactive)
14,CCc1ccc(OCCOCCNCCN)cc1,13% (inactive)
15,Nc1nc(SC(c2ccccc2)c2ccccc2)nc2sc3c(c12)CCCC3,5.46% (inactive)
16,Cc1ccc(-c2nc3cc(C(C)C)ccc3o2)cc1N,80.7% (active)
17,Cc1ccc(NC(=O)CSC2=C(C#N)C(c3ccc(F)cc3)CC(=O)N2)cc1 (stereo unspecified),11.8% (inactive)
18,COc1cc(Nc2nc(NCc3cccnc3)nc3c2ncn3-c2ccsc2)cc(OC)c1OC,0.91% (inactive)
19,O=C(O)c1ccc(-n2cccc2)cc1O,32.4% (active)
20,CCN1C(=O)/C(=C/c2ccc(OCC(=O)O)cc2)SC1=S,-16.2% (inactive)
21,COc1ccc(C2/C(=C(\O)c3ccc(C)cc3)C(=O)C(=O)N2c2c(C)n(C)n(-c3ccccc3)c2=O)cc1 (stereo unspecified),-7.88% (inactive)
22,CCc1ccccc1N1C(=O)NC(=O)/C(=C\c2cc(C)n(-c3cccnc3)c2C)C1=O,-3.42% (inactive)
23,COc1ccc(C[C@@H]2NC(=O)[C@@H]3C[C@H](NCc4cnn(-c5ccccc5F)c4)CN3C2=O)cc1,10.7% (inactive)
